# Results reported in PubChem BioAssay (EPA / NIEHS).
# Results filed as inconclusive are left out. The source made the active and inactive calls. How the source made its calls: active means hit-call score of the fitted dose curve at least 0.9, where 1 is the maximum; inconclusive means response in the unintended direction; inactive means score below 0.9.
# Target: human Peroxisome Proliferator-activated Receptor delta (PPARd), PPARD (gene 5467) (UniProt Q03181)
# Assay: ATG_PPARd_TRANS: Attagene TRANS-FACTORIAL HepG2 Assay for human Peroxisome Proliferator-activated Receptor delta (PPARd) (AID 2283002)
# Method: ATG_TRANS is a cell-based, multiplexed-readout assay that uses HepG2, a human liver cell line, with measurements taken at 24 hours after chemical dosing in a 24-well plate.ATG_PPARd_TRANS is one of 30 assay component(s) measured or calculated from the ATG_TRANS assay. It is designed to make measurements of mRNA induction, a form of inducible reporter, as detected with fluorescence intensity signals by Reverse transcription polymerase chain reaction (RT-PCR) and Capillary electrophoresis technology.Data from the assay component ATG_PPARd_TRANS was analyzed into 1 assay endpoint. This assay endpoint, ATG_PPARd_TRANS, was analyzed in the positive analysis fitting direction relative to DMSO as the negative control and baseline of activity. Using a type of inducible reporter, measures of mRNA for gain-of-signal activity can be used to understand the reporter gene at the transcription factor-level as they relate to the gene PPARD. Furthermore, this assay endpoint can be referred to as a primary readout, because this assay has produced multiple assay endpoints where this one serves a reporter gene function. To generalize the intended target to other relatable targets, this assay endpoint is annotated to the nuclear receptor intended target family, where the subfamily is non-steroidal.
# Human liver HepG2 cells are transiently transfected with multiple reporter transcription units (MRTUs) in 6-well plates using FuGene 6 reagent (Roche; 3 ml FuGene/1 mg DNA). The MRTU constructs are regulated by a cis-regulating element (promoter). […] A major difference between the CIS and TRANS system is that in CIS activities of endogenous TFs are measured, whereas the TRANS assay evaluates changes in activities of exogenous, chimeric NR-Gal4 proteins. […] At the end of 24 hour incubation, total RNA was isolated using TriZol reagent (Invitrogen). The isolated RNA is then reverse-transcribed using oligo(dT) primer and Mo-MLV reverse transcriptase (Invitrogen) with DNAse I (Ambion) treatment for 30 min. The one-tenth of the produced cDNA was amplified by PCR using Taq DNA polymerase (Invitrogen) and two reporter sequence-specific primers. The PCR products were fluorescently labeled by primer extension with 6-arboxyfluorescein (6-FAM) 5'-labeled reporter sequence-specific primer (2 min at 95 C, 20 s at 68 C and 10 min at 72 C) and these products were digested with 5U of HpaI (New England Biolabs) for 2h at 37 C. The fragments were purified using Qiaquick PCR columns (Qiagen), analyzed on an ABI 3130xL genetic analyzer (Applied Biosystems) with peak positions identified by using a set of X-rhodamine (ROX)-labeled MapMarker1000 molecular weight standards (BioVentures). The raw capillary electrophoresis data was processed using Attagraph software (Attagene).
# Sequence of human Peroxisome Proliferator-activated Receptor delta (PPARd), PPARD (gene 5467) (Q03181 whole entry, looked up): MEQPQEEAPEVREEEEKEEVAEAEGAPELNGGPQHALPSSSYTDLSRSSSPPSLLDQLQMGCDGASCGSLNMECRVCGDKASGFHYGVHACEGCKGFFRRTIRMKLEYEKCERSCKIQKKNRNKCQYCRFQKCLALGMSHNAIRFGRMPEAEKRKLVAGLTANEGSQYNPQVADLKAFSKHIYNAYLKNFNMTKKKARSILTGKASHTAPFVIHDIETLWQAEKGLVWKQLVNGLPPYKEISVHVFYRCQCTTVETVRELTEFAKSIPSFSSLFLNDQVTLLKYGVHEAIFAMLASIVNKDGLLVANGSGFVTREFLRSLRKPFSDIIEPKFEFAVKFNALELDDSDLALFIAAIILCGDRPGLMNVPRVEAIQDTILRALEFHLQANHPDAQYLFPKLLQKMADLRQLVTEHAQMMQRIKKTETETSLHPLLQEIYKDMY
Structure (SMILES),outcome,AC50
O=C(O)c1ccccc1C(=O)O,inactive,–
CCCCNC(N)=O,inactive,–
O=C(Oc1ccccc1)c1ccccc1,inactive,–
CO[Si](CCCNCCN)(OC)OC,inactive,–
CC(C)(Oc1ccc(Cl)cc1)C(=O)O,inactive,–
CC/C=C\CCCCCO,inactive,–
Oc1cccc2ccccc12,inactive,–
c1ccc2c(c1)Oc1ccccc1S2,inactive,–
CCC(C)(CCC(C)C)C(=O)O (stereo not given),inactive,–
COC(=O)/C=C\C(=O)OC,inactive,–
CC(C)(C)NC(=O)[C@@H]1CN(Cc2cccnc2)CCN1C[C@@H](O)C[C@@H](Cc1ccccc1)C(=O)N[C@H]1c2ccccc2C[C@H]1O,inactive,–
CC/C=C\CC/C=C/C(OCC)OCC,inactive,–
Cc1cc(-n2nc3ccc(Cl)cc3n2)c(O)c(C(C)(C)C)c1,inactive,–
O=C(O)c1cc(Cl)cc(Cl)c1O,inactive,–
Cc1cc(O)cc(C)c1Cl,inactive,–
Nc1nnc(-c2ccc([N+](=O)[O-])o2)o1,inactive,–
C[Si](C)(C)O[Si](C)(C)O[Si](C)(C)C,inactive,–
CCCCCCCCCCC1CO1 (stereo not given),inactive,–
CCCCCCOC(=O)CCCCCCCC(=O)OCCCCCC,inactive,–
C[C@H]1C[C@H]2[C@@H]3CCC4=CC(=O)C=C[C@]4(C)[C@@]3(F)[C@@H](O)C[C@]2(C)[C@@]1(O)C(=O)CO,inactive,–

Structure (SMILES),outcome,AC50
CCCCCC1CCCC(=O)O1 (stereo not given),inactive,–
CCCCCCC(O)CCCCCCCCCCC(=O)OC (stereo not given),–,22.8 µM (active)
NC(=O)c1ccc([N+](=O)[O-])cc1Cl,inactive,–
CC(=O)OC(C)(C)Cc1ccccc1,inactive,–
OCCOCCOCCOCCOCCO,inactive,–
OCCc1ccccn1,inactive,–
CC(C)n1c(/C=C/[C@@H](O)C[C@@H](O)CC(=O)O)c(-c2ccc(F)cc2)c2ccccc21,inactive,–
O=C(O)c1nc(Cl)c(Cl)c(Cl)c1Cl,inactive,–
C=C(C)C(=O)OCC1CCCO1 (stereo not given),inactive,–
CN(C)N=Nc1ccccc1,inactive,–
COC(OC)C(C)c1ccccc1 (stereo not given),inactive,–
COc1c2occc2cc2ccc(=O)oc12,inactive,–
CCCCCCC1CCCC(=O)O1 (stereo not given),–,52.6 µM (active)
CCCc1c(OCCCCc2nn[nH]n2)ccc(C(C)=O)c1O,inactive,–
C=CN1CCCCCC1=O,inactive,–
O=C(O)/C=C/C(=O)O,inactive,–
O=C(O)/C=C\C(=O)O,inactive,–
[O-][n+]1ccc(Cl)cc1,inactive,–
CCCCCCC1CCC(=O)O1 (stereo not given),inactive,–
c1cc(N(CC2CO2)CC2CO2)ccc1Cc1ccc(N(CC2CO2)CC2CO2)cc1 (stereo not given),inactive,–
